PMC7862700, “An all-to-all approach to the identification of sequence-specific readers for epigenetic DNA modifications on cytosine”

Each sequence was assayed against T1, FEV (Homo sapiens, UniProt Q99581 1-238) (assay: DAPPL (digital affinity profiling via proximity ligation, sequencing); 10 mM Tris-HCl pH 7.5, 50 mM NaCl, 1 mM DTT, 4% glycerol, room temperature, 30 min; GST-TFs on glutathione beads, 16-mer random dsDNA library, 0.1% formaldehyde crosslink after washing; high values mean tight binding). Details: protein: recombinant; tags: N-terminal GST; dsDNA, one strand shown.
T1 sequence: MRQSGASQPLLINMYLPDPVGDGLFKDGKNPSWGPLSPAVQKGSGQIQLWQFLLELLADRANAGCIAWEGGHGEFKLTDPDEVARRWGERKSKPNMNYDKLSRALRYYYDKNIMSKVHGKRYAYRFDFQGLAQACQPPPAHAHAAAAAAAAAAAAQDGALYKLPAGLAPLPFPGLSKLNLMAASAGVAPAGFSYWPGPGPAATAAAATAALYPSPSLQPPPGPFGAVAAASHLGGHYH
How it was run: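 Binding signal is given per hexamer as its read frequency for a factor divided by its frequency in the tag-only sample. GST-fused human transcription factors were expressed in yeast, captured on glutathione beads, barcoded with DNA and pooled with that sample, then incubated with 200 nmole of a 16-mer random double-stranded DNA library in Tris/NaCl/DTT/glycerol buffer for 30 min at room temperature. The pools were then washed, crosslinked, proximity-ligated, amplified by PCR and sequenced on an Illumina NextSeq500.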
ATTGAT was tested, and the binding signal was 1.25 fold enrichment (6-mer frequency, TF over GST control).
For CATCTA, the binding signal was 1.14 fold enrichment (6-mer frequency, TF over GST control).
CTGATT was tested, and the binding signal was 1.05 fold enrichment (6-mer frequency, TF over GST control).
CGAATA was tested, and the binding signal was 1.16 fold enrichment (6-mer frequency, TF over GST control).
With AAGAAA the binding signal was 1.15 fold enrichment (6-mer frequency, TF over GST control).
AGTATT was tested, and the binding signal was 1.14 fold enrichment (6-mer frequency, TF over GST control).
With TAAATG the binding signal was 1.18 fold enrichment (6-mer frequency, TF over GST control).
With TTTTGT the binding signal was 1.33 fold enrichment (6-mer frequency, TF over GST control).
With TCTGCT the binding signal was 1.28 fold enrichment (6-mer frequency, TF over GST control).
In the case of TTGAAA, the binding signal is reported as 1.13 fold enrichment (6-mer frequency, TF over GST control).
With ACAATA the binding signal was 1.13 fold enrichment (6-mer frequency, TF over GST control).
In the case of CCTAAG, the binding signal is reported as 1.14 fold enrichment (6-mer frequency, TF over GST control).
With CTCAAT the binding signal was 1.23 fold enrichment (6-mer frequency, TF over GST control).
For TACATA, the binding signal was 1.21 fold enrichment (6-mer frequency, TF over GST control).
With TATTTT the binding signal was 1.23 fold enrichment (6-mer frequency, TF over GST control).
With TTAATG the binding signal was 1.12 fold enrichment (6-mer frequency, TF over GST control).
ATCGAT was tested, and the binding signal was 1.02 fold enrichment (6-mer frequency, TF over GST control).
In the case of TCCATT, the binding signal is reported as 1.31 fold enrichment (6-mer frequency, TF over GST control).
With CGTTAA the binding signal was 1.18 fold enrichment (6-mer frequency, TF over GST control).
With TCTAGC the binding signal was 1.25 fold enrichment (6-mer frequency, TF over GST control).
With ATGCTA the binding signal was 1.32 fold enrichment (6-mer frequency, TF over GST control).
For TTATGT, the binding signal was 1.15 fold enrichment (6-mer frequency, TF over GST control).
TCTTGA was tested, and the binding signal was 1.3 fold enrichment (6-mer frequency, TF over GST control).
ATGCTT was tested, and the binding signal was 1.2 fold enrichment (6-mer frequency, TF over GST control).
For CATCCT, the binding signal was 1.59 fold enrichment (6-mer frequency, TF over GST control).
For ACTGAT, the binding signal was 1.19 fold enrichment (6-mer frequency, TF over GST control).
For TTACTC, the binding signal was 1.21 fold enrichment (6-mer frequency, TF over GST control).
TTGCCC was tested, and the binding signal was 1.46 fold enrichment (6-mer frequency, TF over GST control).
With ACGTCC the binding signal was 1.81 fold enrichment (6-mer frequency, TF over GST control).
With AATGTT the binding signal was 1.47 fold enrichment (6-mer frequency, TF over GST control).
With AATAGT the binding signal was 1.19 fold enrichment (6-mer frequency, TF over GST control).
With CCAATC the binding signal was 1.11 fold enrichment (6-mer frequency, TF over GST control).
For GTATCC, the binding signal was 2.08 fold enrichment (6-mer frequency, TF over GST control).
With ACAATT the binding signal was 1.27 fold enrichment (6-mer frequency, TF over GST control).
With TTCTTT the binding signal was 1.19 fold enrichment (6-mer frequency, TF over GST control).
In the case of TAAAAC, the binding signal is reported as 1.22 fold enrichment (6-mer frequency, TF over GST control).
With TCCTTC the binding signal was 2.2 fold enrichment (6-mer frequency, TF over GST control).
For TTCGTA, the binding signal was 1.3 fold enrichment (6-mer frequency, TF over GST control).
For TAGCTA, the binding signal was 1.22 fold enrichment (6-mer frequency, TF over GST control).
In the case of TATTTG, the binding signal is reported as 1.39 fold enrichment (6-mer frequency, TF over GST control).
